Assay [1] in a line: qHTS assay for measurement of the activity of small molecule inhibitors on Zika virus induced Caspase-3 activity in human astrocytoma cells (AID 1224859).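 Also: plate controls were ZIKV-infected untreated cells for no effect and uninfected cells for full effect.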 In outline:
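SNB-19 astrocytoma cells, 250/well, pretreated 1 h with compounds, then Zika virus at 2 FFU/cell for 6 h at 37 C; Caspase-Glo 3/7 luminescence after 30 min; percent inhibition normalised to uninfected and infected controls.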
On the technique in general: Quantitative high-throughput screening tests each substance at several concentrations.

A short description of assay [2]: qHTS assay to identify small molecule inhibitors of chordoma cells - UCH-2 (AID 1259356). Also: series mostly up to about 46 µM; % is scaled to controls: 0 for no effect and ±100 for the full control effect.
Assay [3] is described as follows: P-glycoprotein substrates identified in KB-8-5-11 adenocarcinoma cell line, qHTS therapeutic library screen (AID 1346987). Also: nearly all actives have a fitted effect of over 65% in size. Also: potency is read from the fitted curve at half-maximal effect. In a few lines:
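Human cervical adenocarcinoma KB-8-5-11 cells, selected in colchicine to over-express P-gp and assayed without it, were exposed for 72 h to titrated compounds. An ATP-based luminescent viability signal gave AC50.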

Assay [4] addresses Atrial natriuretic peptide receptor 1 (Homo sapiens) (UniProt P16066). The assay is described as follows: Natriuretic polypeptide receptor (hNpr1) antagonism - Pilot screen (AID 1347049; calls by dose curve;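 also: HEK293 cells with hNpr1 and GloSensor cGMP luciferase stimulated by 0.1 nM hNppA; agonist-evoked cGMP luminescence read 20 min after hNppA addition; series mostly up to about 58 µM; % is scaled to controls: 0 for no effect and ±100 for the full control effect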). In outline:
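Cells expressing receptor plus cGMP biosensor are seeded and incubated overnight at 37C, then loaded with GloSensor reagent (2% final) at room temperature for 2 h. Library compounds go on for 30 min. A pre-read precedes agonist (hNppA, 0.1 nM final) and a 20-min readout.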

Assay [5] addresses Atrial natriuretic peptide receptor 2 (Homo sapiens) (UniProt P20594). Briefly: Natriuretic polypeptide receptor (hNpr2) antagonism - Pilot subtype selectivity assay (AID 1347050; calls by dose curve; also: potency is read from the fitted curve at half-maximal effect). In outline:
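Read-out: GloSensor luminescence (CCD imager), baseline vs post-stimulation. HEK293 cells expressing hNpr2; compounds pre-incubated 30-50 min at ambient temperature; hNppC 1 nM final, 20 min.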

The target in assay [6] is T1, Tyrosine-protein phosphatase non-receptor type substrate 1 (Homo sapiens) + Leukocyte surface antigen CD47 (Homo sapiens) (UniProt P78324+Q08722). The assay is described as follows: CD47-SIRPalpha protein protein interaction - LANCE assay qHTS validation (AID 1347057; active = well fitted curve in the direction sought with a large enough effect in the signal ratio, with a control signal flat, not every such curve was filed as active; the % refers to the signal ratio; also: series mostly up to about 38 µM; 0% is about no effect). In a few lines: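 Inhibition of soluble CD47/SIRPalpha ectodomain association by titrated compounds, measured as 665/615 nm time-resolved FRET ratio after sequential 30 min room-temperature incubations.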
For orientation: Time-resolved FRET reads energy transfer from a long-lived donor to a nearby acceptor.

The target of assay [7] is T1, Tyrosine-protein phosphatase non-receptor type substrate 1 (Homo sapiens) + Leukocyte surface antigen CD47 (Homo sapiens). Briefly: CD47-SIRPalpha protein protein interaction - HTRF assay qHTS validation (AID 1347058; active = well fitted curve in the direction sought with a large enough effect in the signal ratio, not every such curve was filed as active; the % refers to the signal ratio; also: series mostly up to about 38 µM; 0% is about no effect). In outline:
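Soluble extracellular domains (6His-CD47, Avi-tag-biotinylated SIRPalpha) in PBS pH 7.4 with 0.05% IGEPAL CA-630. Compounds were preincubated 30 min at RT with CD47 and anti-His-Eu, then SIRPalpha and SAV-XL665 were added. TR-FRET 665/615 ratio.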

The target in assay [8] is Parathyroid hormone/parathyroid hormone-related peptide receptor (Homo sapiens) (UniProt Q03431). Briefly: qHTS for PTHR1 Agonists: Optimization Screen against the NCGC LOPAC library (AID 1347079).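 Also: GloSensor cAMP luminescence in HEK-293 GP2 cells expressing human PTHR1 with IBMX; 0% is about no effect.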 In a few lines: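 Signal increase flags agonism. GP2 cells, derived from HEK-293, express human PTHR1 and a GloSensor cAMP construct.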
Assay [9] is described as follows: qHTS of pediatric cancer cell lines to identify multiple opportunities for drug repurposing: Primary screen for SJ-GBM2 cells (AID 1347091).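 Also: plate controls were DMSO neutral control for no effect and bortezomib for full effect.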 In a few lines:
(§1)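 Eight- or eleven-point concentration series, 48 h treatment at 37 degrees C in growth media; readout CellTiter-Glo luminescence. Potency and efficacy were taken from the concentration-response curves.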

A short description of assay [10]: NS1 protein of Zika virus - qHTS assay to identify small molecule inhibitors in human HEK 293 cells (AID 1347053).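 Also: series mostly up to about 46 µM; plate controls were infected untreated cells for no effect and uninfected cells for full effect; nearly all actives have a fitted effect of over 55% in size.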 In a few lines: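 Compound-treated (1 h pre-infection) HEK 293 cells infected with ZIKV MR766, MOI = 0.5; after 24 h at 37 C, NS1 read by TR-FRET; data normalized to uninfected and infected controls.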
Assay [11] addresses T1, Tyrosine-protein phosphatase non-receptor type substrate 1 (Homo sapiens) + Leukocyte surface antigen CD47 (Homo sapiens). The assay is described as follows: CD47-SIRPalpha protein protein interaction - Alpha assay qHTS validation (AID 1347059).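 Also: bead proximity luminescence from CD47 binding SIRPalpha after compound preincubation with SIRPalpha; % is scaled to controls: 0 for no effect and ±100 for the full control effect.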 In a few lines:
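In PBS (pH 7.4) with 0.05% IGEPAL CA-630, compound is preincubated with biotin-Avi-SIRPalpha ectodomain before His-CD47 ectodomain and affinity beads are added. Light-protected room-temperature incubations; AlphaScreen readout.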

Assay [12] can be described thus: qHTS of pediatric cancer cell lines to identify multiple opportunities for drug repurposing: Primary screen for TC32 cells (AID 1347089). Also: % is scaled to controls: 0 for no effect and ±100 for the full control effect; nearly all actives have a fitted effect of over 60% in size. In outline: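 In the primary qHTS, MIPE compounds were tested at 11 concentrations (0.78 nM to 46 µM) and NPC compounds at 8 (0.59 nM to 46 µM) on TC32 cells for 48 h. CellTiter-Glo luminescence gave viability.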
Assay [13] can be described thus: qHTS of pediatric cancer cell lines to identify multiple opportunities for drug repurposing: Primary screen for DAOY cells (AID 1347090).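 Also: series mostly up to about 46 µM; plate controls were DMSO for no effect and bortezomib for full effect; nearly all actives have a fitted effect of over 55% in size.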 In outline:
as §1

Assay [14] in a line: qHTS of pediatric cancer cell lines to identify multiple opportunities for drug repurposing: Primary screen for A673 cells (AID 1347092). Also: % is scaled to controls: 0 for no effect and ±100 for the full control effect; nearly all actives have a fitted effect of over 45% in size. In a few lines: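 48 h compound exposure, A673, 500-1,000 cells/well, 37 degrees C/5% CO2. MIPE: 11-point, 0.78 nM-46 µM; NPC: 8-point, 0.59 nM-46 µM (final). Readout CellTiter-Glo luminescence after 15 min RT.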
A short description of assay [15]: Natriuretic polypeptide receptor (hNpr1) antagonism - Pilot counterscreen GloSensor control cell line (AID 1347045; calls by dose curve; also: potency is read from the fitted curve at half-maximal effect). In a few lines: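 The SNP-driven cGMP luminescence signal (50 uM, 20 min, room temperature) was measured in GloSensor HEK293 control cells. Compounds were tested as a LOPAC titration series and preincubated for 30-50 min.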
A short description of assay [16]: qHTS assay to identify small molecule inhibitors of chordoma cells - UCH-1 (AID 1259355). Also: % is scaled to controls: 0 for no effect and ±100 for the full control effect; nearly all actives have a fitted effect of over 55% in size. In a few lines:
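A 48hr growth-inhibition format: each drug tested at 15 concentrations together with added auranofin, camptothecin, doxorubicin, rubitecan and topotecan, with cell viability quantified as CellTiter-Glo luminescence.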

Molecules are shown by their SMILES. A number with no mark means an inactive call. Inconclusive results are not listed. Active and inactive are the calls of the source. Unless noted, calls follow the shape of the dose curve; as a rule, active = well fitted curve in the direction sought with a large enough effect; inconclusive = small, poorly fitted or top-dose-only effect, or another doubt; inactive = no such curve, though single readings can be large; an effect the other way counts as inactive or inconclusive.

Atrial natriuretic peptide receptor 2 (Homo sapiens), sequence (P20594 whole entry, looked up): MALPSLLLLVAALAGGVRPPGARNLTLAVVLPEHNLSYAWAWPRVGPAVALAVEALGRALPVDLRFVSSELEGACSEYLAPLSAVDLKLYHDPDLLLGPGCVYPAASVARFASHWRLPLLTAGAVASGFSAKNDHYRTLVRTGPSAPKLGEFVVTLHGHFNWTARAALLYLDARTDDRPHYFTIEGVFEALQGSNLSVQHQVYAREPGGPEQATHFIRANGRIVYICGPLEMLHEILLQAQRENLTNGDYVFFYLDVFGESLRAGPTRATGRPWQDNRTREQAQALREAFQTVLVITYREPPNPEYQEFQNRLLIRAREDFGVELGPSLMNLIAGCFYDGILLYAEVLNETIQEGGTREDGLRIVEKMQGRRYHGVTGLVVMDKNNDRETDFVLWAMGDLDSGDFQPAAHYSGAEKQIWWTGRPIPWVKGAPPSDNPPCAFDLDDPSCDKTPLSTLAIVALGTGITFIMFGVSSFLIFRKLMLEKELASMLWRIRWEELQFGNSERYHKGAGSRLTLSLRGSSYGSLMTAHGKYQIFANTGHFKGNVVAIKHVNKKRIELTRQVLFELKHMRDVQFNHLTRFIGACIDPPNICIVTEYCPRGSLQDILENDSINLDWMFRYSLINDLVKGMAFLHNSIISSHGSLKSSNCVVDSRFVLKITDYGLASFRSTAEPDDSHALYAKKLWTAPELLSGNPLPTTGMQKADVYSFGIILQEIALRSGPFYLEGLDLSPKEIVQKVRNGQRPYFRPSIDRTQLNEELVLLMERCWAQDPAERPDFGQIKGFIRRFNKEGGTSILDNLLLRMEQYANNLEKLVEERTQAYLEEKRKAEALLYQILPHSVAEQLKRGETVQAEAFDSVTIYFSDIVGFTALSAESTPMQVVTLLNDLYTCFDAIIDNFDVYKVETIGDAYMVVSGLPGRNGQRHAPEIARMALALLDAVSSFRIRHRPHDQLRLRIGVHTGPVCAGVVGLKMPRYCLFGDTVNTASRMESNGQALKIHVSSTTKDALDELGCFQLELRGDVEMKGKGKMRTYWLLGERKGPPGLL
T1 sequence (P78324 whole entry, looked up, the tested form may be a part): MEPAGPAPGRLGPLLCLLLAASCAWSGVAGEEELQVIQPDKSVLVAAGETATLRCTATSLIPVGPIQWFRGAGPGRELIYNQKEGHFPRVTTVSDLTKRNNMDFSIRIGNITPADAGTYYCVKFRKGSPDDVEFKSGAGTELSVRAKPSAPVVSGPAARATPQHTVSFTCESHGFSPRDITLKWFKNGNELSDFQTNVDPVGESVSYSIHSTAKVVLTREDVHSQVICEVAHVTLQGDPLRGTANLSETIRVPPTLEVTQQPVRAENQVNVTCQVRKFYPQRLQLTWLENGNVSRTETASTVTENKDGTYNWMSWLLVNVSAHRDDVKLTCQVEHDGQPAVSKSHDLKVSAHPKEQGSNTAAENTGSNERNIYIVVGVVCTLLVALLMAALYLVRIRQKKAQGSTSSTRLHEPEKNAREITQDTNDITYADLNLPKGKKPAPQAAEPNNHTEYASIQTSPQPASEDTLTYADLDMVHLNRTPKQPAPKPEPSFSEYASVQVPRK
T1 sequence (Q08722 whole entry, looked up, the tested form may be a part): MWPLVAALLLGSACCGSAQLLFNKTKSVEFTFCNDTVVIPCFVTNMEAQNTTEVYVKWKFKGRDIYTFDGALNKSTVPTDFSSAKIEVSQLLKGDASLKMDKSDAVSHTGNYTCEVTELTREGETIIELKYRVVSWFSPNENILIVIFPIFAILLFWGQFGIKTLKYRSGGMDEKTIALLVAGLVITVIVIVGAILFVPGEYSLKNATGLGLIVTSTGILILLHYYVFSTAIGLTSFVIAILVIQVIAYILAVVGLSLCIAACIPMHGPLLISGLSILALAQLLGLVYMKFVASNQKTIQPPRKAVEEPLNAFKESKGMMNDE
Parathyroid hormone/parathyroid hormone-related peptide receptor (Homo sapiens), sequence (Q03431 whole entry, looked up): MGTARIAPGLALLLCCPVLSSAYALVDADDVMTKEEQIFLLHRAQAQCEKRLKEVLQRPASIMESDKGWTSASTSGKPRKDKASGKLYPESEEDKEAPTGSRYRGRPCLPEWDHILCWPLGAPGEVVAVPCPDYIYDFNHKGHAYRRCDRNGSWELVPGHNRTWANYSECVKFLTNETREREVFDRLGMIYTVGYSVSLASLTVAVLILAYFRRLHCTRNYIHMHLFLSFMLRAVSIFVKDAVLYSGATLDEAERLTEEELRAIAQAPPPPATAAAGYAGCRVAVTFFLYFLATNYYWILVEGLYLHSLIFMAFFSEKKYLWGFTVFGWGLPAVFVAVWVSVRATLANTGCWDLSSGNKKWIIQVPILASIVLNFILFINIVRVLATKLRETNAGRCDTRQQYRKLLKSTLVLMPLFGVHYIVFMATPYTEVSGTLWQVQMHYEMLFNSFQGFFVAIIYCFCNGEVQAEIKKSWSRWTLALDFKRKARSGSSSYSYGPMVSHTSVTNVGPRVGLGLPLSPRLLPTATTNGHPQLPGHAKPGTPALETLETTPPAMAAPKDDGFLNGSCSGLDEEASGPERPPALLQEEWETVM
Atrial natriuretic peptide receptor 1 (Homo sapiens), sequence (P16066 whole entry, looked up): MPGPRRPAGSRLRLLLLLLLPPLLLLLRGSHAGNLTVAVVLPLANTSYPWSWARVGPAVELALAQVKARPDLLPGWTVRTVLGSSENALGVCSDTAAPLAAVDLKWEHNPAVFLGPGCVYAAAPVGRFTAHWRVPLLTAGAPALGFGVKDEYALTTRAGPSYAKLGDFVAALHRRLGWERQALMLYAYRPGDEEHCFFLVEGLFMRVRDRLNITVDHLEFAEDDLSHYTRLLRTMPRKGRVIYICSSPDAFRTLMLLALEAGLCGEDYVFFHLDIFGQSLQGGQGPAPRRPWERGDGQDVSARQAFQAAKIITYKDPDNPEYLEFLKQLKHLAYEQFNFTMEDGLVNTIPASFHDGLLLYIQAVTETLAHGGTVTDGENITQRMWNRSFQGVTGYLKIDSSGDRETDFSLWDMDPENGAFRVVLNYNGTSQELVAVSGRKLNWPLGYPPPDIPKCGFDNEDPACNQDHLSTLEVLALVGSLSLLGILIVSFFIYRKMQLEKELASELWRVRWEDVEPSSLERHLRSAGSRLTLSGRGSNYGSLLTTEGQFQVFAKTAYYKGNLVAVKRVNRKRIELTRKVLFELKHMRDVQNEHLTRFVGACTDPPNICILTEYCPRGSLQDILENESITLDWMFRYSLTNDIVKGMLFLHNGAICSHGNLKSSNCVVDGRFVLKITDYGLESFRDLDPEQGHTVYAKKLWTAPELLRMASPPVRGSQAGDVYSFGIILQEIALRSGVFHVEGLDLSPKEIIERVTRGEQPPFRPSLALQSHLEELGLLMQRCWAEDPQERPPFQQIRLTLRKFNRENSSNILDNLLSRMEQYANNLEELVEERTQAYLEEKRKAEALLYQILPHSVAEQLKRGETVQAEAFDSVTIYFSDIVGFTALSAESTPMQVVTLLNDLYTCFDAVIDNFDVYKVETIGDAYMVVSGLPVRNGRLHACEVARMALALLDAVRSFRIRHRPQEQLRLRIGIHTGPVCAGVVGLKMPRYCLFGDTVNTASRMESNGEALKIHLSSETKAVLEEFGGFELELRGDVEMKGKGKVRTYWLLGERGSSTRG

On to `COC(=O)C1=C(C)NC(C)=C(C(=O)OC(C)(C)CN(C)CCC(c2ccccc2)c2ccccc2)C1c1cccc([N+](=O)[O-])c1` (centres undefined), for which the outcome in [1], in [6], in [7] and in assay [8] was inactive. Further, the Potency result in assay [2], in assay [4], in assay [5] and in assay [9] was “inactive” each time. The Potency in [3] was 9.2 µM (active).

For the compound `CCn1ccnc1CC1COc2ccccc2O1` (centres undefined), the compound was classed as inactive in assay [1], in assay [10], in assay [6] and in [8]. The Potency entry in assay [2], in assay [3], in assay [4], in assay [5], in assay [11] and in assay [12] was “inactive” each time. Besides, the Potency entry in assay [13], in assay [9] and in [14] was “inactive” throughout.

`COC(=O)C1=C(C)NC(C)=C(C(=O)OCCN(C)Cc2ccccc2)C1c1cccc([N+](=O)[O-])c1` (centres undefined): the compound was classed as inactive in assay [1], in assay [10], in assay [6] and in assay [8]. For the same compound, the Potency result in [2] and in [12] was “inactive” each time. In addition, in [15], the Potency is 16.5 µM (active).

Take `CC(N=C(NC#N)Nc1ccncc1)C(C)(C)C` (centres undefined): the compound was classed as inactive in assay [1], in [10], in [6] and in assay [8]. For the same compound, the Potency entry in [2], in assay [3], in assay [15], in [4], in assay [5] and in assay [11] was “inactive” each time. For the same compound, the Potency entry in assay [12], in [13], in assay [9] and in assay [14] was “inactive” throughout.

For `CCCN(CCC)CCc1cccc2c1CC(=O)N2`, the compound was called inactive in assay [1], in assay [10], in assay [6], in assay [7] and in [8]. Moreover, the Potency result in [2], in assay [3], in assay [15], in assay [4], in assay [5] and in assay [12] was “inactive” throughout. For the same compound, the Potency result in assay [13], in assay [9] and in assay [14] was “inactive” each time.

Turning to `NC(=O)c1ncn([C@@H]2O[C@H](CO)[C@@H](O)[C@H]2O)c1O`, the call in assay [1], in [10], in [6] and in [8] was inactive. The Potency entry in [2], in assay [3], in assay [4], in assay [5], in assay [11] and in assay [12] was “inactive” each time. The Potency entry in assay [13], in assay [9] and in [14] was “inactive” each time.

Take `CO[C@@]1(NC(=O)CSCC#N)C(=O)N2C(C(=O)O)=C(CSc3nnnn3C)CS[C@@H]21`: the Potency entry in assay [16], in assay [2], in assay [3], in [15], in assay [4] and in assay [5] was “inactive” in each case. The Potency entry in assay [11], in assay [12], in [13], in assay [9] and in assay [14] was “inactive” in each case. Moreover, the call in assay [10], in assay [6], in assay [7] and in [8] was inactive.

With `Cc1ccc(/C(=C\CN2CCCC2)c2ccccn2)cc1`, the call in [1], in [10], in assay [6], in [7] and in assay [8] was inactive. The Potency result in assay [2], in [15], in assay [4], in assay [5], in [12] and in assay [9] was “inactive” throughout. Also, the Potency result in assay [14] was “inactive”.

In the case of `NC(=Nc1ccccc1)Nc1ccccc1`, the compound was called inactive in assay [1] and in [10]. Further, the Potency entry in assay [2], in [3], in assay [12], in [13], in assay [9] and in assay [14] was “inactive” in each case.

`COc1ccc2c(c1OC)C(=O)O[C@@H]2[C@H]1c2c(cc3c(c2OC)OCO3)CCN1C`: the compound was classed as inactive in assay [1], in assay [10], in [6], in assay [7] and in assay [8]. Further, the Potency entry in [2], in assay [4], in assay [12] and in assay [13] was “inactive” in each case. The Potency in assay [5] is 16.5 µM (active).

As for `C[C@]12C=CC(=O)C=C1CC[C@H]1[C@@H]3C[C@@H](O)[C@](O)(C(=O)CO)[C@@]3(C)C[C@H](O)[C@@]12F`, the compound was classed as inactive in [1], in [10] and in assay [8]. Besides, the Potency result in [2], in assay [3], in assay [4], in assay [5], in [12] and in assay [13] was “inactive” throughout. The Potency result in [9] and in assay [14] was “inactive” each time.

As for `NCCCNCCSP(=O)(O)O`, the result in [1], in assay [10], in [6], in assay [7] and in [8] was inactive. The Potency result in assay [2], in assay [3], in assay [4] and in [5] was “inactive” in each case. Besides, the activity change, negative = cytotoxic was 10.8% [at 9.17 µM] in assay [12], 0.0744% [at 9.22 µM] in assay [13], 14.1% [at 9.22 µM] in assay [9] and 5.74% [at 9.22 µM] in assay [14].

The values are drawn from PubChem BioAssay (NCATS).
